# In PubChem BioAssay (NCATS):
# Records with an inconclusive call do not appear. Where a call stands in place of a potency, no number is given. Active and inactive are the calls of the source. Calls come from the whole dose curve.
# Biological target: Thyroid hormone receptor beta (Homo sapiens) (UniProt P10828)
# Assay: qHTS assay for small molecule agonists of thyroid hormone receptor beta signaling (AID 588545)
# Conditions: TR-UAS-bla GripTite HEK 293, beta-lactamase ratio, agonist mode, 18 h; series mostly up to 76.7 µM
# From the text: NIH Chemical Genomics Center [NCGC]
# U.S. Environmental Protection Agency [EPA]
# National Institutes of Environmental Health Sciences [NIEHS]
# National Toxicology Program [NTP]
# Thyroid hormone receptor (TR) belongs to nuclear hormone receptor superfamily. There are two subtypes for TR: TR-alpha and TR-beta. TR-beta plays a major role in regulating plasma cholesterol levels and it mediates the biological activities of thyroid hormone. Screening environmental chemicals on TR-beta signaling will provide important information for the mechanism of compound action.
# NCGC Assay Protocol Summary
# Using a beta-lactamase reporter-gene under control of the TR response element, a cell-based assay [GeneBLAzer TR-UAS-bla-GripTite assay developed by Invitrogen] was used to measure TR-beta signaling in agonist mode. TR-UAS-bla-GripTite HEK 293 cells were used with assay medium containing 2% charcoal/dextran FBS, 0.1 mM NEAA and 1 mM sodium pyruvate. The assay was performed in clear bottom black Greiner 1536-well plates. T3 was used as a positive control in the screen. Library compounds were measured for their ability to stimulate the reporter gene activity. Compounds were screened in a titration series in 1536-well format. The fluorescence intensity (405 nm excitation, 460/530 nm emission) was measured using an EnVision plate reader. Data was normalized relative to T3 control (10 nM, 100%), and DMSO only wells (basal, 0%). Concentration-response titration points for each compound were fitted to the Hill equation yielding concentrations of half-maximal stimulation (EC50) and maximal response (efficacy) values.
# qHTS protocol for TR-beta beta-lactamase assay in agonist mode
# [Step] [Parameter] [Value] [Description]
# 1. Reagent; 6 uL; 2500 cells/well
# 2. Incubation; 37 C for 4 hrs
# - Dose response; start 3.8 uM, 1:3 dilutions, duplicates in first column
# - Two columns of each 10 and 0.4 nM (finals) concentrations.
# 5. Incubation; 37 C for 18 hrs
# 6. Detection reagent; 1 uL of CCF4-dye
# 7. Incubation; RT for 2 hrs
# 8. Detection; Fluorescence; Envision plate reader
# Thyroid hormone receptor beta (Homo sapiens), sequence (P10828 whole entry, looked up): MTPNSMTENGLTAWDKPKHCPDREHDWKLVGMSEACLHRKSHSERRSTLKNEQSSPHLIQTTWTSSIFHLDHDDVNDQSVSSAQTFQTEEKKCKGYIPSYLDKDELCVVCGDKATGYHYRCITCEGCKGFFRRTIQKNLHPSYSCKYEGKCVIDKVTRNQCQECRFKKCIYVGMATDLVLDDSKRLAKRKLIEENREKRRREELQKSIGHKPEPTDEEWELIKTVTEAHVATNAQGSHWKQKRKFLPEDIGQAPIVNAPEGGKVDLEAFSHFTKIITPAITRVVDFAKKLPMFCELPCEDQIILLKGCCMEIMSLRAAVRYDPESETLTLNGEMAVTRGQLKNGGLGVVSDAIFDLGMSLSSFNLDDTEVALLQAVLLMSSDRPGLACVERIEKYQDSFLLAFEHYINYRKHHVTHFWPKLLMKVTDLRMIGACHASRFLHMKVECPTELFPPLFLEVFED
row,SMILES,Potency
1,ClCc1ccccc1,inactive
2,CCCCCC[N+](=O)[O-],inactive
3,O=[N+]([O-])c1ccc(Cl)cc1,inactive
4,Oc1cc(Cl)cc(Cl)c1,inactive
5,Nn1cnnc1,inactive
6,CC1CC(=O)O1 (stereo not given),inactive
7,O=C(O)CCl,inactive
8,c1ccc(Nc2ccc(Nc3ccccc3)cc2)cc1,inactive
9,ClCCOCCCl,inactive
10,CN(C)c1ccc(N=Nc2ccccc2)cc1,inactive
11,Cc1cc(C)cc(OP(=O)(Oc2cc(C)cc(C)c2)Oc2cc(C)cc(C)c2)c1,inactive
12,Cc1cc(Cl)ccc1O,inactive
13,Cc1ccc2c(C)cccc2c1,inactive
14,CCNCC,inactive
15,[C-]1=CC=CC1.[C-]1=CC=CC1.[Cl-].[Cl-].[Ti+4],inactive
16,ClC(Cl)C(Cl)Cl,inactive
17,COC(C)(C)C,inactive
18,CCN(CC)N=O,inactive
19,CN=C=O,inactive
20,Cc1cnc[nH]1,inactive

row,SMILES,Potency
1,C=CC=O,inactive
2,Cc1ccc2c(c1N)C(=O)c1ccccc1C2=O,inactive
3,C=CCCC#N,inactive
4,O=C(O)C(Cl)(Cl)Br,inactive
5,CCC/C=N/O,inactive
6,O=[N+]([O-])/C=C/c1ccccc1,inactive
7,Oc1ccc(Cl)c(Cl)c1Cl,inactive
8,CC(C)CC(C)N (stereo not given),inactive
9,Nc1cccc(Cl)c1,inactive
10,C[N+](=O)[O-],inactive
11,c1ccc(NNc2ccccc2)cc1,inactive
12,C(CCOCC1CO1)COCC1CO1 (stereo not given),inactive
13,ClCCOCOCCCl,inactive
14,CCCCCc1cc(O)cc(O)c1,inactive
15,Clc1cccc(Cl)c1,inactive
16,O=C(O)c1cc(Cl)ccc1Cl,inactive
17,C=CC(=O)OCCO,inactive
18,CCCCCCCCCCCCCl,inactive
19,Oc1cccc(Cl)c1Cl,inactive
20,Nc1cccc2ccccc12,inactive
